From PubChem BioAssay come the findings set out here.

The source made the active and inactive calls.

For assay [1], the system named is Plasmodium falciparum Sir2 (PF13_0152, Sir2A). Kind of assay: pfSir2 binders on small-molecule microarrays, primary screen, biochemical, small-molecule microarray, 635 nm fluorescence (AID 1098).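 Further: score merges spot fluorescence intensity with its signal-to-noise ratio.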 Conditions: small-molecule microarray binding, fluorescence 635 nm; higher = more signal.
A short description of assay [2]: small-molecule microarray binders of probe aDKK1, primary screen, biochemical, biotinylated probe, 635/667 nm fluorescence (AID 1099).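 Further: score merges 667nm spot fluorescence with signal to noise across triplicate slides.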 To be noted: higher = more signal.
Assay [3] is described as follows: small-molecule microarray binders of probe aCHRDL2, primary screen, biochemical, biotinylated probe, 635/667 nm fluorescence (AID 1100). To be noted: higher = more signal.
The nature of assay [4]: splicing luciferase reporter signal modulators, primary screen, spliceosome inhibition project, cell-based, HEK293, splice +/- reporter (AID 1101).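 Further: HEK293 cells carrying a splicing-competent luciferase reporter gene; test concentration not given here.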 Conditions: luminescence, 24 h, higher = more signal, called active from +8 up or from −8 down.
Assay [5] deals with Fibroblast growth factor 10 (Homo sapiens) (UniProt O15520). Kind of assay: FGF10 binders on small-molecule microarrays, primary screen, biochemical, small-molecule microarray, 635 nm fluorescence (AID 1102). Conditions: FGF10 binding, fluorescence 635 nm, higher = more signal.
Assay [6] concerns glycogen synthase kinase-3 (GSK3A per assay name; protocol says GSK3B). The assay is described as follows: GSK3 binders on small-molecule microarrays, primary screen, biochemical, small-molecule microarray, 635 nm fluorescence, GSK3A (AID 1103). Further: the record names both GSK3A and GSK3B. Conditions: small-molecule microarray binding, fluorescence 635 nm; higher = more signal.
The target in assay [7] is Epidermal growth factor receptor (Homo sapiens) (UniProt P00533). The assay is described as follows: EGFR binders on small-molecule microarrays, primary screen, biochemical, small-molecule microarray, 635 nm fluorescence (AID 1104).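 Further: score merges 667 nm emission intensity with spot signal to noise over triplicate slides.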 Conditions: EGFR binding, higher = more signal.
For assay [8], the target named is Follistatin-related protein 3 (Homo sapiens) (UniProt O95633). Kind of assay: FSTL3 binders on small-molecule microarrays, primary screen, biochemical, small-molecule microarray, 635 nm fluorescence (AID 1105).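 Further: score merges emission near 667 nm and signal to noise per printed spot across three slides.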 Conditions: FSTL3 binding, higher = more signal.
Assay [9] concerns the target Dickkopf-related protein 1 (Homo sapiens) (UniProt O94907). The assay is described as follows: DKK1 binders on small-molecule microarrays, primary screen, biochemical, small-molecule microarray, 635 nm fluorescence scan (AID 1106).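 Further: score merges emission near 667 nm with signal to noise over three replicate slides.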 Conditions: DKK1 binding, higher = more signal.
For assay [10], the system named is Inhibin beta A chain (activin A). The assay is described as follows: INHBA (activin A) binders on microarrays, primary screen, biochemical, small-molecule microarray, 635 nm fluorescence scan (AID 1107).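 Further: mouse activin A protein probed at 4.33 µg/mL on printed slides; score merges bound-protein fluorescence near 667 nm with spot signal-to-noise.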 To be noted: small-molecule microarray binding, higher = more signal.
In assay [11] the test system is Human papillomavirus type 1a protein E7 (residues 44-93). The assay is described as follows: HPV1a E7 fragment binders on microarrays, primary screen, biochemical, small-molecule microarray, residues 44-93, 635 nm fluorescence (AID 1108).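 Further: E7 fragment applied at 1 µg/mL in TBST for 1 h at 4 C; score combines spot fluorescence with its signal to noise ratio.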 To be noted: small-molecule microarray binding, fluorescence 635 nm; higher = more signal.
Assay [12] can be described thus: modulators of HCV replicon luciferase signal, primary screen, HCV replication inhibitor project, Huh7 cells, luciferase reporter (AID 1109).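 Further: huh7 hepatoma cells harbouring a luciferase neomycin HCV replicon reporter; luciferase luminescence as measure of HCV replicon replication; test concentration not given here.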 Conditions: 48 h, higher = more signal. A general note: A replicon is a self-replicating genome or part of one, used to study replication in cells.
Assay [13] deals with Left-right determination factor 2 (Homo sapiens) (UniProt O00292). The assay is described as follows: LEFTY2 binders on small-molecule microarrays, primary screen, biochemical, small-molecule microarray, 635 nm fluorescence scan (AID 1110). To be noted: LEFTY2 binding, higher = more signal.
Assay [14] has as its target Calmodulin-1 (Homo sapiens) (UniProt P0DP23). The assay is described as follows: CALM1 binders on microarrays, EGTA buffer, profiling panel, biochemical, small-molecule microarray, Cy5-labelled CALM1 (AID 1111).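 Further: labelled calmodulin applied in Tris saline Tween buffer holding calcium plus EGTA and DTT.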 To be noted: Cy5-CALM1 binding fluorescence, higher = more signal.
Assay [15] has the same target. Kind of assay: calcium-bound CALM1 binders on microarrays, profiling panel, artefact control for SMM control-protein annotation, biochemical, small-molecule microarray, Cy5-labelled CALM1, plus calcium (AID 1112).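 Further: score merges spot fluorescence with signal to noise from triplicate slides.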 Conditions: Cy5-CALM1 binding fluorescence, higher = more signal.
The nature of assay [16]: small-molecule microarray binders of probe aWnt5a, primary screen, biochemical, biotinylated probe, 635/667 nm fluorescence (AID 1113).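 Further: score merges 667 nm fluorescence intensity with signal-to-noise per printed feature.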 To be noted: higher = more signal.
Assay [17] in a line: small-molecule microarray binders of probe aShh, primary screen, biochemical, biotinylated probe, 635/667 nm fluorescence (AID 1114).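 Further: probe is biotin-labelled aShh protein from a stem cell growth factor screen; measures binding of labelled protein to compounds printed on the slide; score merges feature fluorescence at 667 nm with signal-to-noise.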 To be noted: higher = more signal.
A short description of assay [18]: small-molecule microarray binders of probe aNog, primary screen, biochemical, biotinylated probe, 635/667 nm fluorescence (AID 1115).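 Further: probe is biotinylated aNog protein used at 0.15 µg/mL for 1 h at 4 C; z-score combines 667 nm fluorescence of each spot with its signal to noise.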 To be noted: higher = more signal.
Assay [19] addresses Torsin-1A-interacting protein 1 (Homo sapiens) (UniProt Q5JTV8). The assay is described as follows: LAP1 binders from COS7 cell lysate, primary screen, small-molecule microarray, 635/667 nm fluorescence (AID 1116). To be noted: COS7-hLAP1 lysate binding, 635 nm fluorescence, higher = more signal.
The target in assay [20] is Alpha-bungarotoxin (Bungarus multicinctus) (UniProt P60615). The assay is described as follows: alpha-bungarotoxin binders on microarray, profiling panel, artefact control for SMM control protein annotation, biochemical, small-molecule microarray, Alexa647 label, 635/667 nm fluorescence (AID 1117). Conditions: alpha-BTX-A647 binding fluorescence, higher = more signal.
Chain of Alpha-bungarotoxin (Bungarus multicinctus) (P60615 whole entry, looked up): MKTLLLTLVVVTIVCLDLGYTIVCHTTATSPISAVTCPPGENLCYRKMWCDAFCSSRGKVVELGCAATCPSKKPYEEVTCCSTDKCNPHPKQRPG

Chain of Left-right determination factor 2 (Homo sapiens) (O00292 whole entry, looked up): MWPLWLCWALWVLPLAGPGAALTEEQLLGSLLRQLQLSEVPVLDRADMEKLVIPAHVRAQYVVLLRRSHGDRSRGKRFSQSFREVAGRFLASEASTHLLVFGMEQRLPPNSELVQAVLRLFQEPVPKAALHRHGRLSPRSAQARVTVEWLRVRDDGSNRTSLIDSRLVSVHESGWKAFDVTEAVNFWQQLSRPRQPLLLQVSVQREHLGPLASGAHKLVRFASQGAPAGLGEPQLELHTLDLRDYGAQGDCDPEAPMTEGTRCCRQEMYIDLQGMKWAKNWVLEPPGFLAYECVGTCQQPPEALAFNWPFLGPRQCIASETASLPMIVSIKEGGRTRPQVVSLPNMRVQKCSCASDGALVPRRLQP
Chain of Follistatin-related protein 3 (Homo sapiens) (O95633 whole entry, looked up): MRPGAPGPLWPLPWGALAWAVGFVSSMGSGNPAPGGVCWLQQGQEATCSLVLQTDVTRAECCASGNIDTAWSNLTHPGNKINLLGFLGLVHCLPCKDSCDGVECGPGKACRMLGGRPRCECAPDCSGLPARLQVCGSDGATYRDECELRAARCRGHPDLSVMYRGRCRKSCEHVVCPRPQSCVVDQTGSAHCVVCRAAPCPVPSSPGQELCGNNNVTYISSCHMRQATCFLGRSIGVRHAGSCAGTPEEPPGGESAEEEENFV
Chain of Torsin-1A-interacting protein 1 (Homo sapiens) (Q5JTV8 whole entry, looked up): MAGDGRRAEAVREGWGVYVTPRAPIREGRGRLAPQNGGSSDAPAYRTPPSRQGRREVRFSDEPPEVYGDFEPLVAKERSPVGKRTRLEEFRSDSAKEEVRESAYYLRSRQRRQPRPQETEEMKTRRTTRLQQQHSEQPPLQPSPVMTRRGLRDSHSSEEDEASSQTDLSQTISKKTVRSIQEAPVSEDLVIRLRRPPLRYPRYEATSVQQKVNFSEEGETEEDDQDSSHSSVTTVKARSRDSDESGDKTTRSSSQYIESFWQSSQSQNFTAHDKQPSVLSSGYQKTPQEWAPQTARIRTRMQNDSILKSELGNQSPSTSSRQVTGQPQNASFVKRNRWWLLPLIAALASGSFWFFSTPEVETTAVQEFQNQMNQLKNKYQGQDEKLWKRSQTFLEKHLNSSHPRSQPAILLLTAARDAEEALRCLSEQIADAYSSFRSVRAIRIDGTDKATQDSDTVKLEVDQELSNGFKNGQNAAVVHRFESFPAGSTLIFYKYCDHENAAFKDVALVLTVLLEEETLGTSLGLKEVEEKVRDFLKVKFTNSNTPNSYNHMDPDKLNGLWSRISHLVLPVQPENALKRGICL
Chain of Dickkopf-related protein 1 (Homo sapiens) (O94907 whole entry, looked up): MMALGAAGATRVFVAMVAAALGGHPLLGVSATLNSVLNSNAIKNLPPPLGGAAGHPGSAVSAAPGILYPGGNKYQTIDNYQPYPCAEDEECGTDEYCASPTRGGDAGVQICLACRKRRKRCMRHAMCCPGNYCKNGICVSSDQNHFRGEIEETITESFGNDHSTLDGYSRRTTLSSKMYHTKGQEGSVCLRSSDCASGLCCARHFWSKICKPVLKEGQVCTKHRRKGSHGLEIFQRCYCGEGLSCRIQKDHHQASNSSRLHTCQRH
Chain of Epidermal growth factor receptor (Homo sapiens) (P00533 whole entry, looked up): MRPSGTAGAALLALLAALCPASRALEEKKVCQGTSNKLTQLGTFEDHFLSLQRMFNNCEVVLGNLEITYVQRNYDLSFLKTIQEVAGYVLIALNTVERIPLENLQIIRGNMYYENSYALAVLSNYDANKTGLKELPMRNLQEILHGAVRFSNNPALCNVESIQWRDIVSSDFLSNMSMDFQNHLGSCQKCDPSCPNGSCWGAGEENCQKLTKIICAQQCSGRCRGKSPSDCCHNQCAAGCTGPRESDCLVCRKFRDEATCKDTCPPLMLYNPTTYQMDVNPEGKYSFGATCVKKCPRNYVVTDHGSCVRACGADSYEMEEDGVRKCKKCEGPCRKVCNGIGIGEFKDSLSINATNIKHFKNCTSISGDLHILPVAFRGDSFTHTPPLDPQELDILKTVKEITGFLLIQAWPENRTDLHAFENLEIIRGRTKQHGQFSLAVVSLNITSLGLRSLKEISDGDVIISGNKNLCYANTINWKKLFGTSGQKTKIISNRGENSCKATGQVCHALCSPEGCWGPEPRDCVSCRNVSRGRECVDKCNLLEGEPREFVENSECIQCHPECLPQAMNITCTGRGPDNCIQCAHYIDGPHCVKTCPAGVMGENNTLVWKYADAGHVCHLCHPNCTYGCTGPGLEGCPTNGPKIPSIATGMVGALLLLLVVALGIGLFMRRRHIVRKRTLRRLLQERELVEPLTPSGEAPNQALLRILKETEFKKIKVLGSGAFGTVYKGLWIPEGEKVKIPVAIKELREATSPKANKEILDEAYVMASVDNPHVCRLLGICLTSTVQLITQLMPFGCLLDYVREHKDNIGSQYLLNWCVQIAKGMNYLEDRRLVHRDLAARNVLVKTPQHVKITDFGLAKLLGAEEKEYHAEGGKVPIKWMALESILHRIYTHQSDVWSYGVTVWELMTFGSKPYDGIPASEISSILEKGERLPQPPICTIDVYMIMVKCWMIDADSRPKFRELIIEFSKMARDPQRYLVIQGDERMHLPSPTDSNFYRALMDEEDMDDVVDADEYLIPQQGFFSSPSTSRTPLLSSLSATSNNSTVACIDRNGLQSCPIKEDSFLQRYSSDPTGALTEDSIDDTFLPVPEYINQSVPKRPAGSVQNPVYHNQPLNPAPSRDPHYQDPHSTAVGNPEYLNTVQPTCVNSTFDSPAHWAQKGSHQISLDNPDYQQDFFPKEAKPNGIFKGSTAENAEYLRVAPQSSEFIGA
Chain of Fibroblast growth factor 10 (Homo sapiens) (O15520 whole entry, looked up): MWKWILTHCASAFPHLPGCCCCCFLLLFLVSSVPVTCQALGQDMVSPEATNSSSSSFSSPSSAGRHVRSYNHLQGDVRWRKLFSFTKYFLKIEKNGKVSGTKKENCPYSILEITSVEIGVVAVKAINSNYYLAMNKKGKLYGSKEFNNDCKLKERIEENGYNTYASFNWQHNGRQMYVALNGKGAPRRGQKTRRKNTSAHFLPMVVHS

Regarding `COC(=O)[C@@]1(Cc2ccc(F)cc2)[C@H]2c3cc(C(=O)N4CCCC4)n(Cc4cc(F)cc5c4OCOC5)c3C[C@H]2CN1C(=O)c1ccccc1`, the composite z-score is 0.672 in [1]; 1.14 in assay [2]; 1.06 in assay [3]; 0.762 in [5]; -0.0785 in assay [6]; 0.0228 in assay [7]. Further, the composite z-score was 1.3 in assay [8]; -0.334 in [9]; 0.888 in assay [10]; -0.0014 in assay [11]; -0.285 in assay [13]; 1.37 in [14]. Also, the composite z-score in assay [15] is 1.05; in assay [16], 0.179; in assay [17], 0.184; in assay [18], -0.694; in assay [19], -0.415; in assay [20], 0.92. Besides, the values for the z-score in [4] and in [12] were -0.844 (inactive) and -2.1, respectively.

As for `NC(=O)N1C(=O)C2C(C1=O)C1C=C(CCCO)C2C(c2ccc(CN3CCCC3)cc2)N1Cc1sc2ccccc2c1Cl` (stereo not given), the composite z-score is 0.0883 in [1]; -0.291 in [2]; 0.233 in assay [3]; 0.528 in assay [5]; -0.42 in assay [6]; -0.243 in assay [7]. The composite z-score is -0.744 in assay [8]; -0.29 in assay [9]; -0.0473 in [10]; 0.53 in assay [11]; -0.292 in assay [13]; 0.302 in assay [14]. Also, the composite z-score in [15] is 0.424; in assay [16], -0.0735; in [17], -0.0146; in assay [18], -0.342; in [19], -0.218; in [20] it was 0.187. In addition, the z-score in assay [4] is -0.497 (inactive); in [12], -2.9.

On to `C=CCNC(=O)[C@H]1[C@@H]2C(=O)O[C@@H](c3ccccc3)[C@@H](c3ccccc3)N2[C@@H](c2ccc(OCCO)cc2)[C@]12C(=O)Nc1ccc(C#CC3(O)CCCCCC3)cc12`, for which the composite z-score turned out to be 1.19 in assay [1]; 0.514 in [2]; 0.446 in assay [3]; 1.29 in assay [5]; 1.3 in assay [6]; 0.982 in [7]. Besides, the composite z-score was determined as 1.29 in assay [8]; 0.527 in assay [9]; 0.996 in assay [10]; 1.24 in assay [11]; 0.954 in assay [13]; 1.29 in assay [14]. In addition, the composite z-score in [15] was 0.229; in assay [16], -0.0607; in assay [17] it was -0.0146; in [18], 0.74; in [19], 1.47; in [20], 1.74. For the same compound, the results for the z-score in assay [4] and in assay [12] were -0.313 (inactive) and -2.33, respectively.

As for `CCOC(=O)c1cn(C[C@H](Cc2ccccc2)NC(=O)N[C@H](CO)CCc2oc(C(C)=O)c(C(=O)OC)c2C(=O)OC)nn1`, the composite z-score is 0.559 in assay [1]; 0.0549 in assay [2]; -0.398 in [3]; 1.37 in assay [5]; 1.28 in assay [6]; 0.956 in assay [7]. For the same compound, the composite z-score in assay [8] is 1.49; in assay [9], 1.1; in assay [10], -0.0083; in assay [11] it was 1.39; in assay [13] it was 0.896; in assay [14], -0.0815. Further, the composite z-score in assay [15] was -0.471; in [16], -0.0816; in assay [17], -0.0553; in [18], -0.158; in assay [19], 0.866; in assay [20] it was 0.491. Moreover, the figures for the z-score in [4] and in assay [12] were -1.1 (inactive) and 0.404, respectively.

On to `C=CCN1Cc2ccccc2[C@H]2OC(c3ccc(OCCCO)cc3)=N[C@@]2(CCS(=O)(=O)c2ccccc2)C1=O`, for which the composite z-score is 1.45 in [1]; 1.07 in assay [2]; 1.35 in [3]; 0.728 in assay [5]; 1.26 in assay [6]; 0.714 in [7]. Moreover, the composite z-score was 1.38 in assay [8]; 0.933 in [9]; 0.852 in [10]; 1.26 in [11]; 0.62 in [13]; 1.64 in assay [14]. The composite z-score in assay [15] was 0.472; in assay [16], 0.0704; in assay [17] it was -0.0056; in assay [18], -0.0831; in [19] it was 1.49; in assay [20] it was 1.21. The z-score in [4] is 0.767 (inactive); in assay [12], -1.56.
